High-throughput results (PubChem)
PMP22 txn prim: modulates PMP22 transcription in S16 Schwann cells; S16 Pmp22-F2sN Schwann cells, FLuc/NLuc coincidence luminescence, 24 h; Potency, µM (titrated, usually from 57.5 µM), for the others: top-dose activity change, negative = inhibition, actives largely listed as inhibitors; actives 2% (n = 43,000); AID 1508649; active means clear falling dose curves in both reporters; inconclusive means both reporters move, but less clearly or upward; inactive means either reporter flat; the % is the NLuc reporter signal
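Rat S16 Pmp22-F2sN cells, 500-1,000/well in phenol red-free DMEM + 10% FBS, compound-treated 24 h (37C, 5% CO2). Luminescence: FLuc read, Stop&Glo added, NLuc read.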
p53null 32C tox: selectivity test: cytotoxicity in p53 null cells, permissive temperature. H1299-neo p53 null cells, ATP luminescence, 24 h, 32C. Potency, µM (highest dose often 46.1 µM), for the others: top-dose activity change, negative = cytotoxicity, most hits filed as cytotoxic. actives 0.62% (n = 55,000). AID 903;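 further: 0% = DMSO only and -100% = full killing by 100 µM tamoxifen; nearly all actives have a fitted effect of over 55% in size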
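Overnight 37C seeding (600 cells/well) of H1299-neo preceded a 24 hr, 32C exposure to compounds up to 46 uM. ATP levels, read by luminescence after 20 min at RT, indicated surviving cells.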
pS6 MEF inh: reduces mTORC1 signaling in Tsc2 and p53 null MEF cells | Tsc2-/- p53-/- MEF, phospho-rpS6 immunofluorescence/PI, 24 h | Potency, µM (top dose mostly 38.3 µM), inactives show at the top dose activity change, negative = inhibition, hits mostly inhibitors | actives 0.78% (n = 44,000);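 further: plate controls were DMSO for no effect and rapamycin for full effect; nearly all actives have a fitted effect of over 50% in size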
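Tsc2-/-, p53-/- MEFs (empty-vector stable line) in DMEM + 10% FBS were treated with compounds 24 h at 37 degree Celsius, fixed, and immunostained for phospho-rpS6 (Alexa-488) with propidium iodide counterstain. Laser-scanning cytometry gave % positive cells, normalized against 7.5 nM rapamycin and DMSO.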
S16 F2sN tox: cytotoxicity in S16 Pmp22-F2sN Schwann cells; AID 1508642; S16 Pmp22-F2sN Schwann cells (luciferase reporters placed in the Pmp22 gene) viability, CellTiter-Glo, 24 h; Potency, µM (doses to about 57.5 µM), without a hit: at the highest dose activity change, negative = cytotoxicity, actives largely listed as cytotoxic; actives 0.48% (n = 43,000); further: nearly all actives have a fitted effect of over 65% in size
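S16 Schwann cells carrying the Pmp22-F2sN reporter, seeded in 1536-well format, were exposed to library compounds for 24 h at 37C. Viability was read as CellTiter-Glo luminescence after 15 min at room temperature.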
p53null 39C kill: kills p53 null cells at the nonpermissive temperature | H1299 p53-null (neo) cells, 39C, ATPlite viability, 24 h | AID 904 | Potency, µM (highest dose often 46.1 µM), inactives show at the top dose activity, negative = cell killing, hits mostly cytotoxic | actives 0.97% (n = 55,000);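 further: 0% = DMSO only and -100% = full killing by 100 µM tamoxifen; nearly all actives have a fitted effect of over 50% in size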
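Following overnight plating at 37C (600 cells/well), H1299-neo or H1299-p53A138V cells are dosed up to 46 uM. Incubation lasts 24 hr at 39C before ATP detection.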
SKOV3 invasion: ovarian cancer metastasis inhibition, 3D TME model; Potency, µM (top dose mostly 45.8 µM), for the others: at the highest dose activity change, negative = inhibition, usual class: inhibitors; AID 1963576; SKOV3ip1-GFP adhesion/invasion on 3D omental model, fluorescence; actives 0.1% (n = 46,000);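 further: plate controls were DMSO wells for no effect and tomatine positive control wells for full effect; nearly all actives have a fitted effect of over 65% in size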
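qHTS, 4-pt dose (0.36-46 umol/L); SKOV3ip1-GFP, 1,200 cells/well, no FBS; primary omental fibroblast/mesothelial co-culture 48 h pre-grown; 2 h RT + 16 h 37 C; PBS wash, 4% PFA; GFP count 488/509 nm.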
Numbers without * were called inactive; i = inactive; ? = inconclusive; nt = no result given; [ ] = another dose, or the depositor's remark. Hits are enriched below; roughly 3% of the tested compounds scored in any of these assays. Unless noted, the call rests on the fitted dose curve; in most records, active means well fitted curve in the direction sought with a large enough effect; inconclusive means small, poorly fitted or top-dose-only effect, or another doubt; inactive means no such curve, though single readings can be large; an effect the other way counts as inactive or inconclusive. Unless noted, on the % scale 0 is the no-effect control and ±100 the full control effect; potency means the concentration at half of the fitted maximal effect.

SMILES	PMP22 txn prim	p53null 32C tox	pS6 MEF inh	S16 F2sN tox	p53null 39C kill	SKOV3 invasion
O=C1c2[nH]nc(-c3ccccc3O)c2C(c2ccc(Cl)cc2)N1CCc1ccccc1 (centres undefined)	?	44.2%	16.5µM*	-26.9%	25.1µM*	-6.3%
COc1cc(-c2nc(SCC(=O)Nc3ccc4c(c3)OCO4)c(-c3ccccc3)[nH]2)cc(OC)c1OC	-57.6%	17.2%	-16.1%	?	?	?
Cc1ccc(NC(=O)c2nc(S(=O)(=O)Cc3ccc(F)cc3)ncc2Cl)cc1C	7.27µM*	20µM*	?	10µM*	?	11.2µM*
Cc1ccc(-n2ncc3c(N4CCCCC4)ncnc32)cc1	2.7%	1.58µM*	11.8%	5.4%	6.31µM*	-11.7%
CN(C)Cc1cccc(N=C(c2ccccc2)c2c(O)[nH]c3cc(C(=O)N(C)C)ccc23)c1	nt	nt	nt	nt	nt	14.3%
CCN(c1ccccc1)S(=O)(=O)c1ccc2[nH]cc(C(=O)NC3CCCCC3)c(=O)c2c1	?	18.8%	-0.5%	-23.5%	27.5%	i
Cc1cc([C@@H](C)Nc2ccccc2C(=O)O)c2nc(N3CCOCC3)cc(=O)n2c1	nt	nt	nt	nt	nt	-13.5%[92.2 µM]
COc1ccc(-c2oc3c(CC=C(C)C)c(O)cc(O)c3c(=O)c2O)cc1	nt	nt	nt	nt	nt	5.5%
Fc1ccc(C2=CC(c3ccc(F)cc3)n3c(nc4ccccc43)N2)cc1 (centres undefined)	?	12.6µM*	-2.4%	1.2%	10µM*	i
Cc1ccccc1C(=O)Nc1cccc(NC(=O)c2ccc(C(C)(C)C)cc2)c1	?	12.6µM*	8.5%	-21.6%	?	?
CCCC1=Nc2cc(C(=O)NCc3ccccc3)ccc2Sc2ccccc21	11.5µM*	18.0%	?	?	12.9%	?
CC1(C)S[C@H]2[C@H](NC(=O)[C@@H](N)c3ccc(O)cc3)C(=O)N2[C@@H]1C(=O)O	nt	nt	nt	nt	nt	3.5%
COc1ccc(NC(=O)Cn2c(=O)n(Cc3ccc(C(=O)NCc4ccccc4Cl)cc3)c(=O)c3ccccc32)cc1OC	-43.2%	4.4%	-4.1%	-11.6%	-18.8%	i
CCc1ccc(-n2c(=O)c3c4c(sc3n(CC(=O)c3ccc(F)cc3)c2=O)CCC4)cc1	?	2.9%	5.21µM*	-18.7%	-25.3%	-20.9%
Cc1ccc(-c2nc3c(c(SCC(=O)N(C)c4ccccc4)n2)Cc2c(CO)cnc(C)c2O3)cc1	?	1.6%	-0.4%	?	-10.9%	1.0%
CC1CCCN(C(=O)c2cc3ccc4cccnc4c3[nH]2)C1 (centres undefined)	-14.6%	1µM*	-8.2%	-11.6%	2µM*	-18.0%
COc1ccc(Oc2nc3c(C)cccn3c(=O)c2/C=C(\C#N)c2nc3ccccc3[nH]2)cc1	6.5%	1.6%	13.1µM*	-2.9%	-21.1%	3.1%
CCOC(=O)c1ccc(-c2ccc(/C=C(\C#N)c3nc4ccc(C)cc4[nH]3)o2)cc1	-166.5%	?	21.8%	?	6.31µM*	3.16µM*
CC(C)c1nnc(NC(=O)c2nc(SCc3ccc(F)cc3)ncc2Cl)s1	-4.4%	-12.4%	-3.1%	8.0%	-13.2%	6.9%
COC[C@@H](c1ccc(C(F)(F)F)cc1)N1CCN(C2(C)CCN(C(=O)c3c(C)ncnc3C)CC2)C[C@H]1C	nt	nt	nt	nt	nt	0.6%
CCOC(=O)c1c(-c2ccccc2)oc2ccc(N(C(C)=O)S(=O)(=O)c3ccccc3)cc12	nt	6.0%	5.9%	nt	-11.6%	-9.1%
C[C@@H](Oc1cc(-c2cnn(C3CCNCC3)c2)cnc1N)c1c(Cl)ccc(F)c1Cl	nt	nt	nt	nt	nt	-15.8%
Cn1cc(C(=O)O)c(=O)c2cc(S(=O)(=O)N3CCOCC3)ccc21	?	-4.1%	-0.4%	14.1µM*	4.4%	-5.6%
O=C(C1CC1)N1CCc2cc(Br)cc(S(=O)(=O)Nc3ccc(F)c(F)c3)c21	?	25.1µM*	0.0%	?	12.6µM*	34.5%
CCOc1ccc(N(CC)C(=O)c2cc3c(s2)-c2ccc(Cl)cc2SC3)cc1	?	-4.6%	-7.6%	11.2%	10µM*	6.5%
SMILES	PMP22 txn prim	p53null 32C tox	pS6 MEF inh	S16 F2sN tox	p53null 39C kill	SKOV3 invasion
CC(C)c1c(C(=O)Nc2ccccc2)c(-c2ccccc2)c(-c2ccc(F)cc2)n1CC[C@H](O)C[C@@H](O)CC(=O)O	nt	nt	nt	nt	nt	-19.4%
CCOc1cc(CNCCc2ccccc2)ccc1OCC(=O)NC(C)(C)C	nt	-1.0%	nt	nt	15.8µM*	nt
Cc1ccccc1Oc1nc2ccccn2c(=O)c1/C=C(\C#N)c1nc2ccccc2[nH]1	20.0%	2.4%	9.27µM*	4.6%	-13.4%	18.6%
CN(C1CCc2c(c3ccccc3n2CC(=O)O)C1)S(=O)(=O)c1ccc(F)cc1 (centres undefined)	nt	nt	nt	nt	nt	-33.7%
COc1cc2nccc(Oc3ccc(NC(=O)Nc4cc(C)on4)c(Cl)c3)c2cc1OC	nt	nt	nt	nt	nt	4.6%
COc1cccc(-c2oc3ccc(C)cc3c(=O)c2O)c1	?	?	?	-26.3%	22.4µM*	-4.6%
COc1ccc(-c2noc(CSc3nnc(-c4ccncc4)n3-c3ccc(OC)cc3)n2)cc1	2.4µM*	7.0%	-3.0%	?	10.4%	-9.0%
COc1ccc(CNCCC(c2ccc3c(c2)OCO3)c2ccccc2OC)cc1 (centres undefined)	?	3.6%	?	?	12.6µM*	?
CCOC(=O)c1[nH]c2ccccc2c1NC(=O)c1cc(Cl)ccc1Cl	?	-28.0%	-28.9%	-2.4%	?	i
CC1=Nc2cc(C(=O)NC3CCCC3)ccc2Sc2ccc(Cl)cc21	5.32µM*	-4.4%	-20.1%	?	12.7%	-9.7%
COc1cc(Cl)c(C)cc1NC(=O)c1cc2c(s1)-c1c(C)cccc1OC2	?	-10.4%	-8.6%	-5.1%	-17.7%	-18.5%
Oc1cccc(C(Nc2ccccn2)c2ccc3cccnc3c2O)c1Cl (centres undefined)	nt	?	?	nt	3.98µM*	-3.6%
COc1ccc(OC)c(NC(=O)c2c(NCc3ccc(C)o3)sc3c2CCCCC3)c1	?	27.2%	?	?	8.7%	?
